ugtP null kill: kills S. aureus RN4220 lacking UgtP; S. aureus RN4220 ugtP deletion, OD600 growth, 16 h; growth inhibition, % (concentration not given with the values); 330,000 compounds, 0.54% hits; in the data active = growth inhibition above about 68%;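 also: plate controls were untreated wells for no effect and antibiotic for full effect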
BJeLR viability: kills HRASV12-expressing BJeLR cells; BJeLR (HRASV12) viability, CellTiter-Glo ATP luminescence, 48 h; 300,000 compounds, 0.17% hits; inhibition, % (concentration not given with the values); in the data active = inhibition above about 50%
Sa RN4220 lethal: kills Staphylococcus aureus RN4220; S. aureus RN4220 growth, OD600, 16 h; inhibition, % (concentration not given with the values); 330,000 compounds, 0.33% hits; AID 1259311; in the data active = inhibition above about 85%;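 also: plate controls were untreated cells for no effect and reference antibiotic for full effect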
* marks the source's active call; other numbers are inactive results; . = not tested or not shown. Sampled rows, rich in hits. Any-hit rate of the full collection: about 0.65%.

SMILES	ugtP null kill	BJeLR viability	Sa RN4220 lethal
COc1ccc(C(C(=O)NC2CCCC2)N(C(=O)c2ccoc2C)c2ccc(C)cc2)cc1 (stereo not given)	-8.4	6.3	-4.4
COc1ccc(Cc2c(C)nc(N)nc2Cl)cc1	7.4	-5.5	2.4
CCOc1cccc2sc(=NC(=O)CCS(=O)(=O)c3ccccc3)n(CC)c12	-2.1	-0.8	0.6
CC1CCN(C(=O)CSc2ccc(-c3ccc4c(c3)OCCO4)nn2)CC1	-1.7	-7.3	4.1
O=C(Nc1cccc(Cl)c1)c1cc(N=Nc2ccc([N+](=O)[O-])cc2Cl)ccc1O	99.6*	0.5	94.4*
O=C(NN=Cc1ccc([N+](=O)[O-])o1)c1ccccc1NS(=O)(=O)c1cccs1	100.0*	.	100.0*
CC(=O)/C(N=Nc1cc2c(c([N+](=O)[O-])c1C)C(C)(C)CC2(C)C)=C(\C)O	89.2*	2.2	-2.9
COc1ccccc1-c1nnc(NC(C)=O)s1	2.6	6.0	0.0
CC(N=Cc1cc([N+](=O)[O-])ccc1O)c1ccccc1 (stereo not given)	67.0	-10.5	85.5*
Cc1onc(-c2c(Cl)cccc2Cl)c1COC(=O)c1ccc([N+](=O)[O-])cc1	8.0	5.9	3.0
Cc1nn(-c2ccccc2)c(Cl)c1CN(C(=O)CCl)c1ccc(Cl)cc1	-0.8	133.1*	25.9
COc1ccc(/C=N/NC(=O)c2[nH]c3ccc(Br)cc3c2-c2ccccc2)cc1	.	55.1*	.
COc1ccc(C=CC(=O)c2cc(O)ccc2O)cc1	0.5	.	5.6
COc1ccc(-c2ccc(/C=C3/C(=N)N4C(C)=CSC4=NC3=O)o2)c([N+](=O)[O-])c1	97.7*	-20.4	5.9
CCOc1ccccc1C(=O)NCC(=O)N(C)Cc1ccccc1C	0.6	-1.9	3.6
CCOc1ccccc1NC(=O)c1ccc2nc[nH]c2c1	-7.0	-8.5	3.2
O=C1NC(=S)S/C1=C\c1cc(Cl)ccc1Cl	99.9*	.	100.2*
Nc1nc(CCl)nc(N(c2ccccc2)c2ccccc2)n1	5.6	64.6*	2.8
C=C1C[C@H]2[C@@H]3CCc4cc(OC)ccc4[C@H]3CC[C@]12C	.	5.0	.
Cc1cc(NN=Cc2c(O)ccc3ccccc23)nc(-c2ccccc2O)n1	98.3*	.	99.0*
COc1ccc(C(=O)N/N=C(\C)c2ccccn2)cc1OC	.	74.4*	.
Cc1cccc(C)c1NC(=S)Nc1ccc(Cl)c(Cl)c1	-12.0	6.6	18.9
COC(=O)c1ccc(/C=C2\SC(=S)N(CCCC(=O)N3CCOCC3)C2=O)cc1	3.6	.	0.6
O=C1C(Cc2ccc(O)cc2)NC(=S)N1c1ccccc1 (stereo not given)	-0.4	3.8	1.6
CCCCC(=O)OCc1c(-c2ccccc2)ncc2ccccc12	11.0	.	1.4
SMILES	ugtP null kill	BJeLR viability	Sa RN4220 lethal
COc1ccc(Cl)cc1C(=O)NNC(=O)COC(=O)c1ccc(Br)o1	5.5	.	1.2
CCc1ccc(CNC(=O)Cc2ccc(NC(=O)C3=C(C)OCCS3)cc2)cc1	.	53.1*	.
Cc1cccc(NC(=O)[C@H](Cc2c[nH]c3ccccc23)NC(=O)[C@@H]2Cc3ccccc3CN2)c1	-4.2	40.3	1.2
O=C(CSc1nc(=O)n2cc(Cl)ccc2n1)NCCc1ccccc1	3.4	1.3	1.7
CCCCCCCCCC(=O)N1CCN(c2cc3c(cc2F)c(=O)c(C(=O)O)cn3CC)CC1	11.5	-0.1	-0.9
CCOc1ccc(CCNC(=O)c2ccc(N3CCCC3=O)cc2)cc1OCC	7.8	-7.0	5.6
CC1=C(C(=O)Nc2ccc(CC(=O)NCc3ccccc3C)cc2)SCCO1	5.0	-13.7	2.1
CC(=NNC(=O)c1ccc(Cl)c(Cl)c1)c1ccccn1	16.9	.	51.7
O=C(OCC(O)CO)c1ccccc1Nc1ccnc2cc(Cl)ccc12 (stereo not given)	-4.7	.	2.1
O=C(CSc1nnnn1-c1ccccc1)Nc1ncc(Cc2ccccc2Cl)s1	0.2	-2.6	4.8
N=c1c2c(n(Cc3ccc(Cl)c(Cl)c3)c3c1CCC3)CCCC2	99.2*	49.3	90.9*
CCOC(=O)c1cc2c(OC)ccc(OC)c2n1CC(=O)c1ccccc1	89.4*	10.0	3.3
CCOC(=O)C1Oc2ccccc2C(c2ccc(F)cc2)=C1C(=O)OC (stereo not given)	70.7	.	2.9
O=C(Cc1ccc(Cl)cc1)Nc1ncc([N+](=O)[O-])s1	14.7	41.1	29.8
CC(C)c1ccc(CNc2cc(N3CCCC3)ccc2[N+](=O)[O-])cc1	0.7	-5.2	6.5
CC(C)[C@H](NC(=O)c1cccc(S(=O)(=O)N2CCOCC2)c1)C(=O)Nc1nccs1	1.0	1.5	9.6
c1ccc(Oc2nc3ccccc3n3cccc23)cc1	67.5	-7.5	-3.1
Cc1nnc(SCC2=C(C(=O)O)N3C(=O)C(NC(=O)C(C)n4nc(C(F)(F)F)cc4C)C3SC2)s1 (stereo not given)	100.5*	1.7	99.8*
O=C(CNC(=O)c1ccc(Cl)cc1Cl)NCC1CCCO1 (stereo not given)	2.0	-6.7	5.6
O/N=C/c1cc(Br)ccc1OCc1cccc(F)c1	.	13.0	.
O=[N+]([O-])c1ccc(O)c(-c2cc(C(F)(F)F)nc(-c3ccccc3)n2)c1	98.8*	68.0*	100.2*
O=C(NC1CC1)C1=C[C@@H](C2CC2)C[C@@H](OCCCCO)O1	.	-9.4	.
Cc1cc(Cl)ccc1NC(=O)CCC(=O)N/N=C/c1cc([N+](=O)[O-])ccc1O	.	3.7	.
CC(=O)Nc1cc(F)c2c(c1F)Cc1cc(F)ccc1-2	14.7	.	-8.2
Cc1ccc(NC(=O)c2cc(F)c(F)cc2Cl)nc1	0.2	-13.0	7.1
SMILES	ugtP null kill	BJeLR viability	Sa RN4220 lethal
Cc1nc2cc(C(=O)OCC(=O)NC34CC5CC(CC(C5)C3)C4)ccc2n1-c1ccccc1	-13.3	7.6	-6.6
COc1cccc(CCC(=O)Nc2cc3c(cc2C(=O)O)OCCCO3)c1OC	7.6	.	10.0
COC(=O)c1cccc(NC(=S)Nc2ccccc2Cl)c1	0.2	0.5	2.8
O=C1C(c2ccccc2)=C(N2CC2)c2ccccc21	3.7	4.3	-2.0
COC(=O)c1cccc(NC(=S)Nc2cccc(Cl)c2C)c1	-4.9	-0.6	0.1
O=c1ccc2cc(S(=O)(=O)N3CCN(c4ccccc4F)CC3)ccc2o1	-0.3	3.6	-0.3
COCC(=O)Oc1c(Sc2ccccc2[N+](=O)[O-])c(C)nn1C(C)(C)C	7.2	2.2	7.6
CNC1=C(N(C(C)=O)c2ccc(Br)cc2)C(=O)c2ccccc2C1=O	13.3	51.0*	24.1
O=C(CCC1CCCC1)NC1CCCCC1	5.5	-0.2	-5.6
O=C(NCCCn1ccnc1)/C(=C\c1cccnc1)NC(=O)c1ccccc1Br	6.7	-4.7	0.2
Cc1ccc(S(=O)(=O)CCc2nnc(NC(=O)CCl)s2)cc1C	8.8	1.9	9.0
CCCSC(=S)c1c(C)[nH]n(-c2ccccc2)c1=O	89.8*	-1.9	90.8*
CCN(CC)S(=O)(=O)c1ccc(C(=O)Nc2nnc(-c3ccco3)o2)cc1	-5.7	3.7	19.9
COc1ccccc1-c1nnc(NC(=O)c2ccc(S(=O)(=O)N(C)Cc3ccccc3)cc2)o1	99.0*	.	109.9*
C=CCOc1cccc(C(=O)N2CCCC(Nc3ccc4c(c3)OCCO4)C2)c1 (stereo not given)	9.6	-6.6	3.6
COc1ccc(CCNc2c3ccccc3nc3ccccc23)cc1OC	93.2*	15.2	-3.0
Cn1c(/C=C/c2ccc([N+](=O)[O-])o2)nc2ccccc2c1=O	96.6*	81.9*	99.0*
CC(=O)c1ccc(N2CCN(c3ccc4cc(S(=O)(=O)N5CCC(C)CC5)ccc4n3)CC2)cc1	-6.0	7.5	3.4
COC(=O)c1cccc(NC(=S)Nc2ccc(Cl)c(Cl)c2)c1	89.7*	1.7	100.0*
